Hit rate of the full screen: of about 190,000 compounds, about 1,300 (0.68%) were called active. Cut-off read from the data, not from the text of the source: active = inhibition above about 50%; inactive = the rest. Many of the other results were omitted from the sample, so actives are more common in it than they were.
Target: Mannose-6-phosphate isomerase (Homo sapiens) (UniProt P34949)
Assay: human PMI inhibitors, high substrate, primary screen, biochemical, fluorescence intensity, high mannose 6-phosphate (AID 1220)
Conditions: recombinant PMI enzyme, coupled fluorescence intensity; at 20 µM; hits give high values

Sequence of Mannose-6-phosphate isomerase (Homo sapiens) (P34949 whole entry, looked up): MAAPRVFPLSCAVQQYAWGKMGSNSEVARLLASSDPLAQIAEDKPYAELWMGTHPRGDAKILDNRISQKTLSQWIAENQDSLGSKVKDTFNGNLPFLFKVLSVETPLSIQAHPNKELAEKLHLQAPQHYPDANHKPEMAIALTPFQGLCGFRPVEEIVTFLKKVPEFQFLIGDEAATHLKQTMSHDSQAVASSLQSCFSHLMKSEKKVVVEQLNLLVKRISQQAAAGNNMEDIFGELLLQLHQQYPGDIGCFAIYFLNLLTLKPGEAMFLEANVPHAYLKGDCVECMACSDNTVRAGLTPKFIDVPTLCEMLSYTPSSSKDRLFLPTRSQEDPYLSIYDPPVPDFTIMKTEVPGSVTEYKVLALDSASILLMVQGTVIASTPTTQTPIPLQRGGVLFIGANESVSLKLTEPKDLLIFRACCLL

inhibition, active:
CCCCCOC(=O)CSc1nc2c(c(=O)[nH]c(=O)n2C)n1CCc1ccccc1 107%
O=C(NCc1ccccc1)C1=C[C@@H](c2csc3ccccc23)C[C@@H](OCCCCO)O1 53.8%
CCOC(=O)C(Cc1c(F)cccc1Cl)c1ccnc2nc(N)nn12 (stereo not given) 64.8%
COc1ccc(C(=O)OC2CCN(c3ncc(C(F)(F)F)cc3Cl)CC2)cc1 54.2%
O=C(NCc1ccccc1)C1=C[C@H](c2csc3ccccc23)C[C@H](OCCCCO)O1 53.9%
N#CCn1c2ccccc2c2nc3ccccc3nc21 55.3%
Oc1ccc(NC(=S)Nc2ccc(O)cc2)cc1 66.7%
Cc1ccc(OCCOCCn2cnc3ccccc3c2=O)c([N+](=O)[O-])c1 52.1%
Cc1ccccc1-n1c(=O)cc(N2CCCCCC2)[nH]c1=O 62.9%
Cc1ccc2cn[nH]c2c1N 58.3%
CCN1C(=O)c2cccc3c(NS(=O)(=O)c4ccc(NC(C)=O)cc4)ccc1c23 55.9%
c1ccc(-c2cc3nccc(-c4ccccn4)n3n2)cc1 61.5%
CCN(CC)S(=O)(=O)c1cccc(NC(=O)COC(=O)c2n[nH]c(=O)c3ccccc23)c1 53.3%
Cc1ccc(NC(=O)Nc2cccn(Cc3c(F)cccc3Cl)c2=O)cc1 55.7%
O=C(O)Cc1c[nH]c2cccc(O)c12 51.5%
CCN(CC)c1ccc(N=Cc2c(C)[nH]c3ccccc23)cc1 69.7%
CCOc1cc(N2CCOCC2)c(OCC)cc1NC(=O)Cc1ccccc1OC 51.7%
CO/N=C/CC(=O)c1cnc(-c2ccc(Cl)cc2)s1 53.8%
O=C(COC(=O)c1ccncc1)Nc1cc(Cl)ccc1Cl 93.2%
Cc1cc(C)c(O)c(N)c1 61.3%

inhibition, inactive:
CCC(C)C(=O)Nc1ccc(OC)cc1OC (stereo not given) 5.6%
CCOc1cc(N2CCOCC2)c(OCC)cc1NC(=O)COc1ccccc1[N+](=O)[O-] 23.9%
Cc1ccc(S(=O)(=O)Nc2ccc3c(c2)nc(CN2CCCC2)n3C)cc1 -2.1%
COc1cc(OC)cc(C(=O)NC(C(=O)O)C23CC4CC(CC(C4)C2)C3)c1 (stereo not given) -4.9%
Cc1ccc(-c2cc(-c3ccccc3)nc(Cl)n2)cc1 12.5%
CCOc1cc(N2CCOCC2)c(OCC)cc1NC(=O)CN1CCCC1 20.8%
CN(C)S(=O)(=O)c1cccc2c1C(=O)c1ccccc1C2=O 21%
COc1ccccc1CNC(=O)COc1ccc([N+](=O)[O-])cc1 2.1%
CCOc1ncccc1C(=O)OCC(=O)c1cc(C)n(Cc2ccco2)c1C 12.1%
COc1ccc(N2CCN(c3ccc(C(N)=O)cc3[N+](=O)[O-])CC2)cc1 16.5%
COc1cc(/C=N/NC(=O)C(Cc2c[nH]c3ccccc23)NC(=O)OCC(C)C)cc([N+](=O)[O-])c1O (stereo not given) 6.2%
COc1cccc(C(=O)C2CCCN(C(=O)c3cccc(C#CC(C)(C)O)c3)C2)c1 (stereo not given) 13%
Cc1ccn2cc(C(=O)Nc3ccc4c(c3)OCCO4)nc2c1 8.6%
CCOc1cccc(C2c3c(oc4cc(C)c(C)cc4c3=O)C(=O)N2CCCN(C)C)c1 (stereo not given) -0.5%
COc1ccc(-c2cn(-c3cccc(C)c3)c(=O)[nH]2)cc1OC -94.8%
C/C(=N\NC(=O)CNc1cccc(C)c1)c1ccc(Br)s1 14.6%
C/C(=N\NC(=O)C(=O)Nc1ccc(C)cc1)c1ccncc1 -7.3%
COc1cccc(NC(=O)c2ccc(NCCCN3CC(C)CC(C)C3)c([N+](=O)[O-])c2)c1 (stereo not given) -12.8%
CCOC(=O)c1cnn(-c2ccccc2)c1NC(=O)CCl -1.3%
COc1ccc2cc(/C=N/NC(=O)CN(c3ccccc3)S(=O)(=O)c3ccccc3)c(Cl)nc2c1 5.6%
COCCNC(=O)/C(C#N)=C/c1ccc(-c2ccc(OC)cc2[N+](=O)[O-])o1 42.2%
CN(C)c1ccc(/C=N/O)cc1 44.3%
CC(=O)N1C(=O)C2(C(C#N)=C(N)Oc3cc(C)oc(=O)c32)c2ccccc21 (stereo not given) 11%
Cc1ccc(N=c2ssnc2Cl)cc1 49.8%
CCOC(=O)C1(Cc2ccc(Cl)cc2)CCN(CCCn2cccn2)CC1 3.5%
Cc1nn(-c2ccccc2)c(C)c1C(=O)OCC(=O)c1c(N)n(CC(C)C)c(=O)n(C)c1=O 4.3%
Cc1cc(C)n(CCCO)c(=O)c1C#N -3.9%
OC(COC1CCCCC1)CN1CCN(c2ccccc2)CC1 (stereo not given) 10.6%
CCc1ccc(OCC(=O)OCC(=O)c2ccc3c(c2)NC(=O)CO3)cc1 5%
COc1ccc(/C=C(\C#N)C(=O)c2c(C)[nH]c3ccccc23)cc1OC 8.5%
CC(NC(=O)Cc1ccccc1)c1nc2ccccc2[nH]1 (stereo not given) -7.3%
COc1ccc(S(=O)(=O)Nc2cc3c(C(C)=O)c(C)oc3c3ccccc23)cc1 -0.8%
CCOC(=O)c1cc(CC)sc1/N=C/C1=C(O)CC(C)(C)CC1=O 7.3%
O=C(CSc1ccc(Cl)cc1)Nc1cccc(-c2nc3ncccc3o2)c1 -3.6%
COc1ccc(NC(=O)Cn2nc3n(c2=S)CCC3)cc1 2.7%
O=C(Nc1ccccc1)C1=C[C@@H](c2coc3ccccc3c2=O)C[C@@H](OCCCCO)O1 10.1%
CCCC1(C)NC(=O)c2ccccc2O1 (stereo not given) 7.5%
CCC(C)(C)NC(=O)C(c1ccccn1)N(C(=O)c1csnn1)c1ccc(C)cc1 (stereo not given) -1.6%
Cc1ccn(-c2cc(O)c(-n3ccc(C)n3)cc2O)n1 13.9%
COc1ccc2[nH]c(=O)c(CNc3ccccc3)cc2c1 44.2%
CCn1c(=O)cc(SCC(=O)N2CCN(C)CC2)c2ccccc21 -10.8%
O=C(NC1CCCCC1)C1CCN(S(=O)(=O)c2cccs2)CC1 5.6%
Cn1cccc1C(=O)C(=O)Nc1ccccc1 -5.5%
COc1ccc(NC(=S)Nc2ccccc2SC)c(OC)c1 20.7%
CN1CCC(=NOc2ccc([N+](=O)[O-])cc2)CC1 -6.9%
[O-]/C(=C(\C(=S)Nc1cccc2ccccc12)[n+]1ccccc1)c1ccc(Cl)s1 5.8%
CCCCc1cc2c(c(NC(=O)CC)n1)c(=O)oc1ccccc12 -0.5%
CCOC(=O)c1c(C)oc2c1C(=O)c1ccccc1C2=O -16.2%
Cc1cccc(NC(=O)C2(c3ccccc3)CCOCC2)c1 -5.7%
CSc1nc(O)c(C2OC(=O)c3ccccc32)c(=O)[nH]1 (stereo not given) 8.9%
Cc1ccc([C@H]2C(C#N)=C(N)Oc3cc(C)oc(=O)c32)o1 -11.4%
CCCCC(=O)Nc1ccc(NC(=O)c2cc(OC)c(OC)c(OC)c2)cn1 3.2%
Cc1cc(N2CCN(C)CC2)nc2ccc(NC(=S)N3CCN(c4ccc(Cl)cc4)CC3)cc12 41.7%
COc1cccc(C2=Nc3cccc4cccc(c34)N2)c1 -64.5%
CCOC(=O)Cc1csc(NC(=O)CSc2nnc(Cc3csc(N)n3)n2C)n1 14.4%
Cn1c(=O)[nH]c(=O)c2c1nc(SCCN1CCOCC1)n2Cc1ccccc1 6.9%
Cc1ccc(CN(CC(=O)N/N=C/c2ccco2)S(=O)(=O)c2ccc(C)cc2)cc1 4.9%
CN(C)S(=O)(=O)c1ccc(Cl)c(NC(=O)CSc2nc3ccccc3c(=O)n2CCCN2CCOCC2)c1 4.7%
Cc1ccc(Nc2nc(-c3c(C)nc4ncccn34)cs2)cc1 18.6%
COc1cc(-c2nnc(SCC(=O)OC3CCCCC3)o2)cc(OC)c1OC 5.5%
Oc1ccc(NC(=S)Nc2ccccc2)cc1 16.4%
COc1ccc(OC)c(NS(=O)(=O)c2cc(OC)ccc2OC)c1 2.8%
COCc1cc([C@@H]2C[C@H]3CN(c4ccccc4)C(=O)[C@]34CCCN24)ccc1OC 13.6%
Oc1c(Cl)cc(Cl)cc1/C=N/Nc1ncc(Br)cn1 -22.9%
CCCNC(=O)NCCc1c(C)[nH]c2ccccc12 0.4%
CCC(=O)N(C)/C=C1\Sc2ccccc2C1=O 5.7%
Cc1ccc2cccc(OCC(=O)Nc3ccc4c(c3)OCO4)c2n1 15.2%
O=C1c2ccccc2-c2onc3ccc(NCCCn4ccnc4)c1c23 14.4%
O=C(COc1cccnc1[N+](=O)[O-])NCc1cccs1 3%
CCn1c(SCC(=O)N2CCN(S(=O)(=O)c3ccccc3)CC2)nnc1-c1cccs1 -3.1%
COc1ccccc1N1CCN(C(=O)c2ccc3c(Cl)c4c(nc3c2)CCCC4)CC1 14.1%
Cc1ccc(S(=O)(=O)N2CCC(C(=O)NCCCN3CCCCCC3)CC2)cc1 -3.9%
O=C(O)c1cc(Cl)c(Cl)cc1C(=O)Nc1cccc2cccnc12 46%
CC(C)(C)c1csc(NC(=O)Nc2ccccc2)n1 7.8%
Oc1ccc2ccccc2c1/C=N/Nc1ccccc1 -35.6%
Cc1ccc(N=C2NC(=O)c3cc([N+](=O)[O-])ccc32)cc1 6.9%
COc1ccc(/C=C/C(=O)OCCCN(C)C)cc1 -6.3%
O=C(Cn1cnc2c(nnn2Cc2ccc(F)cc2)c1=O)NCc1ccc(F)cc1 -6.8%
Cc1ccc2nc3c(cc2c1)c(NC(=O)c1cccnc1)nn3C 13.2%
CC(NC(=O)C1CCCN(S(=O)(=O)c2cnc[nH]2)C1)c1ccccc1 (stereo not given) -0.1%
